PfHsp90 set2: growth inhibition of PfHsp90-expressing yeast, primary screen, antimalarial PfHsp90 inhibitor project, S. cerevisiae, BacTiter-Glo luminescence, single point, set 2; BacTiter-Glo ATP, 48 h; yeast lacking PDR1 and PDR3 efflux regulators; inhibition, % at 9.4 µM; 310,000 tested, 0.32% active; AID 504621, 2011;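 active = every replicate shows inhibition above about 80%, whatever the replicate mean, limit read from the data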;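 also: 0% = DMSO neutral controls and 100% = 20 µM radicicol positive controls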
tim23-1 inh: growth inhibitors of tim23-1 mutant yeast, primary screen, luminescence, uHTS; inhibition, % at 20 µM; 330,000 tested, 1.3% active; S. cerevisiae tim23-1 growth, BacTiter-Glo luminescence, 24 h;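 active = growth inhibition of the mutant yeast at or above 50%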;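 also: temperature-sensitive mutant grown at 25 °C; plate controls were DMSO-treated mutant yeast for no effect and medium wells lacking yeast for full effect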
TIM10 inh: growth inhibitors of isogenic TIM10 control yeast, primary screen, counter-screen for tim10-1 yeast inhibitor project, luminescence, uHTS | S. cerevisiae TIM10 strain growth, BacTiter-Glo luminescence, 24 h | 330,000 tested, 1.4% active | inhibition, % at 10 µM;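 active = inhibition of 40% or more at the single tested concentration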;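 also: wild-type TIM10 isogenic control strain grown at permissive 25 °C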
tim10-1 inh: growth inhibitors of tim10-1 mutant yeast, primary screen, luminescence, uHTS; S. cerevisiae tim10-1 ts strain growth, BacTiter-Glo, 24 h; inhibition, % at 20 µM; 330,000 tested, 2.2% active; AID 463190, 2010;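 active = inhibition of at least 40%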;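 also: mutant grown at 25 °C; 0% = DMSO wells with yeast and 100% = wells holding no yeast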
NALP3 yeast inh: NALP3 inflammasome inhibitors in reconstituted yeast, primary screen, luminescence, uHTS; Yeast reconstituted NLRP3/ASC/caspase-1, beta-gal luminescence, 24 h; inhibition, % at 10 µM; 330,000 tested, 0.39% active; AID 2825, 2010;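 active = inhibition of 50% or more; inactive = inhibition below 50%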;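 also: plate controls were induced DMSO wells for no effect and uninduced yeast grown without galactose for full effect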
tim10-1 conf: growth inhibitors of tim10-1 mutant yeast, confirmation, single concentration, luminescence, S. cerevisiae; shares compounds with tim10-1 inh; S. cerevisiae tim10-1 ts strain growth, BacTiter-Glo, 24 h; inhibition, % at 20 µM; 7,400 tested, 56% active; AID 463213, 2010;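 active = inhibition of yeast growth at or above a set limit in either of two repeat tests at 20 µM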;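 also: tim10-1 mutant grown at permissive 25 °C to find synthetic lethal compounds; 0% = DMSO yeast wells and 100% = medium wells without yeast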
An asterisk follows results filed as active; . = not tested or not shown. Only some compounds are listed: those with a hit (about 3.7% of all), similar ones and a draw of the others.

SMILES	PfHsp90 set2	tim23-1 inh	TIM10 inh	tim10-1 inh	NALP3 yeast inh	tim10-1 conf
CCC1Sc2ccc(S(=O)(=O)CCC(=O)NC3CCCCCC3)cc2NC1=O (centres undefined)	-9.6	13.3	0.5	18.0	10.1	.
O=C(/C=C/c1cccc(Br)c1)c1ccc2c(c1)OCO2	-26.3	26.4	23.7	21.5	28.9	.
S=C1NC(c2cccs2)=CC(c2ccc(Br)cc2)N1 (centres undefined)	5.1	38.6	13.0	40.5*	5.9	32.6*
COc1cc(C(=O)Oc2cc(N)n(S(=O)(=O)c3ccccc3)n2)cc(OC)c1OC	-18.2	35.5	19.6	24.7	9.2	.
COc1ccc(Nc2ncnc3scc(-c4ccc(OC)cc4)c23)cc1	-6.4	39.9	39.1	48.6*	11.2	35.9*
CCc1nc2ccccc2n1CCc1ccccc1	-11.6	8.1	3.6	17.8	0.1	.
Cc1cc(C(=O)Nc2sc(C)c(C)c2C#N)no1	-4.6	27.3	11.3	42.9*	32.5	19.7
C=CCc1cc(/C=C2/NC(=O)N(CC)C2=O)cc(OCC)c1OCc1ccc(C(=O)O)cc1	-5.6	11.6	11.0	14.0	9.0	.
CC(=O)Nc1ccc(S(=O)(=O)N(C)CC(=O)N(C)Cc2sccc2C)cc1	.	-1.1	5.2	-3.1	2.8	.
CN(C)S(=O)(=O)n1cnc2ccccc21	-14.6	3.3	-1.0	6.8	-5.9	.
Cc1ccc(S(=O)(=O)CCC(=O)Nc2sccc2C(N)=O)cc1	-2.7	-3.9	2.8	-5.0	3.3	.
COc1ccc(N2C(=O)CC(NCC#N)C2=O)cc1 (centres undefined)	9.1	9.2	0.7	4.2	3.0	.
O=[N+]([O-])c1cc(/C=N/NC(=S)Nc2ccccc2Cl)ccc1Cl	-11.5	19.5	36.2	46.4*	15.2	14.4
COc1cccc(N2CCN(C(=O)c3cc(-c4ccc(F)cc4)[nH]c3C)CC2)c1	-27.1	39.2	21.0	50.0*	-5.1	26.8
CCn1nc(NS(=O)(=O)c2ccc(C)cc2)c2cc3ccccc3nc21	3.4	34.0	-8.8	43.8*	11.6	-9.4
Nc1cccc(N=[N+]([O-])c2cccc(N)c2)c1	13.8	.	.	.	.	.
Cc1cc(C(=O)C(C)OC(=O)c2ccc(NC(=O)CC#N)cc2)c(C)n1-c1ccccc1 (centres undefined)	-21.7	33.8	26.2	42.3*	17.3	19.1
CCNC(=S)N/N=C/c1c(Cl)cccc1Cl	3.5	19.3	21.2	40.9*	-7.6	22.4
O=C(/C=C/c1cccs1)Nc1cccc(NC(=O)/C=C/c2cccs2)n1	-15.6	35.3	30.6	40.1*	18.4	11.1
CCOC(=O)c1sc(NC(=O)C(C)(C)C)cc1C	26.9	32.9	31.2	34.0	27.0	.
Cc1ccc(C(=O)Nc2ncc([N+](=O)[O-])s2)cc1	0.6	.	.	.	.	.
Cc1cc(=O)oc2c(C)cc(C(C)(C)C)cc12	-57.8	.	.	.	.	.
CCn1c(=O)c(C(=O)NCCc2ccccc2)c(O)c2ccccc21	20.3	-4.1	10.6	-6.7	25.4	.
COc1ccc(S(=O)(=O)n2nc(OC(=O)c3ccco3)cc2N)cc1	42.1	32.5	-2.4	41.1*	1.7	24.3
N/C(=N\OC(=O)c1ccc(Cl)cc1)c1ccc(Cl)cc1	7.2	23.3	11.8	43.2*	32.6	33.6*
SMILES	PfHsp90 set2	tim23-1 inh	TIM10 inh	tim10-1 inh	NALP3 yeast inh	tim10-1 conf
FC(F)(F)c1cnc(Sc2nc3nccc(-c4ccc(Cl)cc4)n3n2)c(Cl)c1	-7.2	36.3	37.1	41.4*	23.7	2.6
CN1C[C@@H]2[C@@H]3C(=O)N(Cc4ccccc4)C(=O)[C@@H]3[C@](C)(C1=O)N2C(=O)c1ccc(C(C)(C)C)cc1	3.0	.	.	.	.	.
O=C(Nc1ccccc1)/C(=C1\CCCN1)[N+](=O)[O-]	-6.3	15.3	-6.3	6.8	3.9	.
Cc1ccc(C(=O)COC(=O)C2CC(=O)N(c3nc(-c4ccccc4)cs3)C2)cc1 (centres undefined)	-14.1	10.7	31.3	40.3*	14.9	28.9
CC(=O)c1ccc(-n2ccc(=O)cc2)cc1	-0.1	17.7	-12.4	9.8	6.4	.
CC1=CC(=O)Nc2cncnc2N1	-9.5	.	.	.	.	.
Cc1ccc2sc(N(CCN(C)C)C(=O)c3ccc(S(=O)(=O)N4CC(C)OC(C)C4)cc3)nc2c1C (centres undefined)	-29.9	26.5	28.6	40.3*	11.4	24.1
COc1ccc(N(C)S(=O)(=O)c2cccc(C(=O)Nc3nc4ccccc4[nH]3)c2)cc1	0.2	34.7	38.2	40.7*	9.7	26.6
CN1CCN(c2ccc(CNS(=O)(=O)Cc3ccc(Cl)cc3)cc2)CC1	-0.6	8.3	3.1	2.7	4.2	.
Cc1nc(NCc2cccnc2)c2c3c(sc2n1)CCCC3	19.4	16.2	17.7	44.5*	10.6	5.0
CCOc1ccc(CCNC(=O)COC(=O)CNC(=O)c2ccc(Br)o2)cc1OCC	0.7	-9.6	-2.8	0.6	11.3	.
Cc1c(Cl)cnc(NC(=O)COC(=O)c2cccs2)c1Cl	-37.8	14.5	11.7	21.5	15.2	.
CCN(CC1COc2ccccc2O1)C(=S)Nc1ccccc1 (centres undefined)	-9.1	49.2	28.9	44.4*	16.2	15.2*
CC(C)CCN(C(=O)Nc1ccccc1)C(C)c1cccs1 (centres undefined)	.	34.5	23.2	43.1*	5.5	31.0*
Cc1ccc(C)c(N(C(=O)CNC(=O)c2ccco2)C(C(=O)NC2CCCCC2)c2cccnc2)c1 (centres undefined)	-24.7	-5.5	3.7	-36.2	8.5	.
COc1cc([C@@H]2Oc3cc(C4Oc5cc(O)cc(O)c5C(=O)[C@H]4O)ccc3O[C@H]2CO)ccc1O (some centres undefined)	-5.0	.	.	.	.	.
COc1ccc(-c2nnc(SCc3cc(C)ccc3C)n2N)cc1	0.6	44.8	39.5	41.7*	5.5	39.0*
O=C(CSc1ncnc2sc3c(c12)CCCC3)c1ccco1	-30.7	34.9	5.2	38.9	14.4	.
CCOC(=O)c1ccc(NC(=O)CC2COc3ccccc3O2)cc1 (centres undefined)	-25.5	47.0	21.8	40.6*	36.9	29.0
COc1ccc(Cl)cc1S(=O)(=O)NC(C)C(=O)NCc1ccncc1 (centres undefined)	-2.6	-2.6	-17.7	-8.4	-2.8	.
c1ccc(Nc2nc(-c3cccnc3)cs2)nc1	-7.6	-3.7	11.7	10.1	20.9	.
CCOc1ccccc1N1CCN(C(=O)c2ccncc2)CC1	-18.6	5.3	-14.1	14.2	8.7	.
